Active and inactive are the calls of the source.
Assays:
[1] = anti-His antibody binders, primary screen, artefact control for SMM control protein annotation, biochemical, small-molecule microarray, 635 nm fluorescence (AID 1128); conditions: anti-His Alexa647 antibody binding, higher = more signal;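 further: score merges feature fluorescence with signal-to-noise for each printed compound spot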
[2] = tested on: Human papillomavirus type 1a E7 protein (residues 1-88); assay: HPV1a E7 small-molecule binders, primary screen, biochemical, small-molecule microarray, residues 1-88, 635 nm (AID 1129); conditions: small-molecule microarray binding, fluorescence 635 nm; higher = more signal
[3] = molecular target: Focal adhesion kinase 1 (Homo sapiens) (UniProt Q05397); assay: small-molecule microarray binders of FAK, primary screen, biochemical, 635/667 nm fluorescence, BSA, DTT (AID 1130); conditions: PTK2 binding, 635 nm fluorescence, higher = more signal;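 further: composite of spot emission at 667 nm and signal to noise over triplicate slides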
[4] = tested on: Fibrinogen (Alexa647-labelled); assay: fibrinogen binders on compound microarrays, profiling panel, artefact control for SMM control-protein annotation, biochemical, small-molecule microarray, 635/667 nm fluorescence (AID 1131); conditions: fibrinogen-A647 binding fluorescence, higher = more signal;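 further: z-score merges 667 nm fluorescence with per-spot signal-to-noise over triplicate slides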
[5] = molecular target: Follistatin (Homo sapiens) (UniProt P19883); assay: follistatin binders on small-molecule microarrays, primary screen, biochemical, small-molecule microarray, 635/667 nm fluorescence (AID 1132); conditions: FST binding, 635 nm fluorescence, higher = more signal
[6] = molecular target: Fibroblast growth factor 2 (Homo sapiens) (UniProt P09038); assay: FGF2 binders on small-molecule microarrays, primary screen, biochemical, small-molecule microarray, 635/667 nm fluorescence (AID 1133); conditions: small-molecule microarray binding, FGF2, fluorescence 635/667; higher = more signal
[7] = mitochondrial membrane potential change in A549 cells, profiling panel, cell-based, JC-1 fluorescence, basal, 24 h, 100 nL (AID 1138); conditions: higher = more signal;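 further: A549 lung adenocarcinoma cells under basal conditions with no added stimulus; test concentration not given here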
[8] = tested on: Lefty1; assay: Lefty1 binders on small-molecule microarrays, primary screen, biochemical, small-molecule microarray, 635/667 nm fluorescence (AID 1139); conditions: small-molecule microarray binding, fluorescence 635/667; higher = more signal
[9] = tested on: wheat germ agglutinin (Triticum aestivum), Alexa647-labelled; assay: wheat germ agglutinin binders on compound microarrays, profiling panel, artefact control for SMM control-protein annotation, biochemical, small-molecule microarray, 635/667 nm fluorescence (AID 1140); conditions: WGA-A647 binding, 635 nm fluorescence, higher = more signal;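 further: score merges 667 nm feature emission with signal to noise over triplicate slides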
[10] = molecular target: Luciferin 4-monooxygenase (Photinus pyralis) (UniProt P08659); assay: firefly luciferase enzyme inhibitors, primary screen, biochemical, luminescence, purified enzyme, 2006 set (AID 1141); conditions: SteadyGlo luminescence, 30 min, higher = more signal, called active from +8 up or from −8 down;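 further: cell-free assay with purified firefly luciferase at 100 ng per well in PBS; test concentration not given here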
Chain of Luciferin 4-monooxygenase (Photinus pyralis) (P08659 whole entry, looked up): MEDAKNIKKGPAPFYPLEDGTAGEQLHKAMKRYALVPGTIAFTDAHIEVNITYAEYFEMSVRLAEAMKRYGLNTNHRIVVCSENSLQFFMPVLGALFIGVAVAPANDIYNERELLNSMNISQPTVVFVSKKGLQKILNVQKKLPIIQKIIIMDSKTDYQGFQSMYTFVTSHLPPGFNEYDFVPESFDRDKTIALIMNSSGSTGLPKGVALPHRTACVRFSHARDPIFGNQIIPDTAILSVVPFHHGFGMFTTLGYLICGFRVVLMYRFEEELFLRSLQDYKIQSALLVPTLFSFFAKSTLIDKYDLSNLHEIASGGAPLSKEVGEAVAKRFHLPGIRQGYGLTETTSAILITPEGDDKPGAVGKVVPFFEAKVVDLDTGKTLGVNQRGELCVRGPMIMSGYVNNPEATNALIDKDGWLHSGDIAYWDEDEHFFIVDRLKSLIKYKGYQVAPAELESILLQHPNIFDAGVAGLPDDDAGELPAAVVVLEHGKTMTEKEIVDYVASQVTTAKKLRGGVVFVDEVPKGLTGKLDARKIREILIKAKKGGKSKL

Chain of Focal adhesion kinase 1 (Homo sapiens) (Q05397 whole entry, looked up): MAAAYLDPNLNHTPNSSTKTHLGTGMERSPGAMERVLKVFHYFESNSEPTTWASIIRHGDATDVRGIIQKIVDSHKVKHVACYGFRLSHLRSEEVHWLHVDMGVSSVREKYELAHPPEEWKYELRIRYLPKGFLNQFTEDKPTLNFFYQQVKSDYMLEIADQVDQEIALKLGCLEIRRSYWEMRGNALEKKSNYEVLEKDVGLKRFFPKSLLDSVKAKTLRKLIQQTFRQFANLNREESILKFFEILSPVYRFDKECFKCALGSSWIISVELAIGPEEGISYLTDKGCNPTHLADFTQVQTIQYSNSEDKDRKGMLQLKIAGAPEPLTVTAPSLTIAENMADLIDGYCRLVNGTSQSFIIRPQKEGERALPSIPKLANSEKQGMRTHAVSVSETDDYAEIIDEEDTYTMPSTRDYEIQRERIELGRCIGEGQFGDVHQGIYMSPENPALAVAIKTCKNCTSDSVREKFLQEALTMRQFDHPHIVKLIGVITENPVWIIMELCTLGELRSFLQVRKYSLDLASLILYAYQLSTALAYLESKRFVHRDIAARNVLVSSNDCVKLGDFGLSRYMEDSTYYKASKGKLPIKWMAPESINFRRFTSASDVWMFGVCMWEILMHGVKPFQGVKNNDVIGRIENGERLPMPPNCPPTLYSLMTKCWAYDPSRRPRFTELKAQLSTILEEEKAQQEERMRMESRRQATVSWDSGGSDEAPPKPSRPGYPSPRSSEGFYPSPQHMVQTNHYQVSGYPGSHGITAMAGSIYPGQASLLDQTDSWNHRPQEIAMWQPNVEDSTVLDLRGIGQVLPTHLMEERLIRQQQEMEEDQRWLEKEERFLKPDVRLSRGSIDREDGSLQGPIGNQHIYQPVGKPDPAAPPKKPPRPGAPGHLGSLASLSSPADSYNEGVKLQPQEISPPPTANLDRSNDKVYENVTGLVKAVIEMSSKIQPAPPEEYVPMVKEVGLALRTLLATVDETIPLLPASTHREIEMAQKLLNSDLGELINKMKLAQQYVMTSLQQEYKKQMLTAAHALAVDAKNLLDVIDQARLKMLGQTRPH
Chain of Follistatin (Homo sapiens) (P19883 whole entry, looked up): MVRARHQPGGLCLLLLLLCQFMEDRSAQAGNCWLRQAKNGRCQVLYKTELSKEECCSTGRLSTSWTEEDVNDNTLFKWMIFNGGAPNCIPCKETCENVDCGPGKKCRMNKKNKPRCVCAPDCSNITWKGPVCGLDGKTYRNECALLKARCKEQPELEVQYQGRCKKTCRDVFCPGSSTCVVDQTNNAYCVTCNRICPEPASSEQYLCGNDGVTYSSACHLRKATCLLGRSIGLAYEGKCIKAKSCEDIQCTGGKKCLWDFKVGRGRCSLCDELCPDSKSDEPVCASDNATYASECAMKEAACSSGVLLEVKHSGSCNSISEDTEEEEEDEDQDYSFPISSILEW
Chain of Fibroblast growth factor 2 (Homo sapiens) (P09038 whole entry, looked up): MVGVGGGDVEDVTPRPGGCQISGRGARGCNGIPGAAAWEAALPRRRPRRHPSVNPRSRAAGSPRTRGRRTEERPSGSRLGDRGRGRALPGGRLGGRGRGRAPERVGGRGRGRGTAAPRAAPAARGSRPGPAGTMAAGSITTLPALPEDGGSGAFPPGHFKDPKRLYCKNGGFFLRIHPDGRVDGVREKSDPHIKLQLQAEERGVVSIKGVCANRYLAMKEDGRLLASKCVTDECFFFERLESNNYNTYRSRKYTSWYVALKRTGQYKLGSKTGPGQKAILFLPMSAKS

| SMILES | composite z-score [1] | composite z-score [2] | composite z-score [3] | composite z-score [4] | composite z-score [5] | composite z-score [6] | z-score [7] | composite z-score [8] | composite z-score [9] | z-score [10] |
| --- | --- | --- | --- | --- | --- | --- | --- | --- | --- | --- |
| CC(C)=CCCC(C)=CCON=C1C[C@@H](O)[C@@H](O)[C@@H]2[C@@H]3C(=O)N(c4ccc(F)cc4F)C(=O)[C@@H]3CC[C@@H]12 | 0.0658 | -0.167 | 0.121 | 0.89 | 1.04 | 0.393 | -0.913 | 1.27 | 1.06 | 1.03 (inactive) |
| CC(C)=CCCC(C)=CCON=C1C[C@@H](O)[C@@H](O)[C@@H]2[C@@H]3C(=O)N(Cc4ccccc4)C(=O)[C@@H]3CC[C@@H]12 | 0.546 | -0.369 | -0.0506 | -0.266 | 1.07 | 1.44 | 0.071 | 0.894 | -0.0507 | 1.19 (inactive) |
| CCOC(=O)[C@H](CC(C)C)NC(=O)CCC1CC(OC(=O)NCCc2ccc(F)cc2)CC2(CCCC(COC(=O)NCC3CCCCC3)O2)O1 (stereo not given in full) | 0.183 | 0.579 | -0.124 | 0.623 | 0.51 | 0.631 | -0.506 | 0.803 | 0.676 | 0.997 (inactive) |
| C#CCCCON=C1C[C@@H](O)[C@@H](O)[C@@H]2[C@@H]3C(=O)N(CCC(=O)OCC)C(=O)[C@@H]3CC[C@H]12 | 0.997 | 0.929 | -0.0834 | 0.375 | 1.06 | 0.613 | 0.317 | 0.861 | 0.101 | -0.891 (inactive) |
| CC(=O)OC[C@H]1O[C@H](CCON=C2[C@H]3CCn4c(=O)n(-c5ccccc5)c(=O)n4[C@H]3[C@H](O)[C@@H]3O[C@H]23)C=C[C@@H]1OC(C)=O | -0.405 | -0.169 | -0.749 | 0.366 | 0.334 | 0.594 | -0.297 | 0.397 | -0.0229 | 0.416 (inactive) |
| COc1cccc([C@H]2Oc3ccc(OC)cc3C(=NOC(C)CN3CCCCc4nc(C)c(C)cc43)[C@@H]2O)c1 (stereo not given in full) | 1.95 | 0.195 | -0.251 | 0.755 | 0.241 | 0.414 | -0.349 | 0.341 | 0.698 | -0.404 (inactive) |
| CCOC(=O)[C@H](CC(C)C)NC(=O)CCC1CC(OC(=O)NCc2ccc3c(c2)OCO3)CC2(CCCC(COC(=O)NCCCN3CCCC3=O)O2)O1 (stereo not given in full) | 0.581 | 1.15 | 0.115 | 0.741 | 0.476 | 1.12 | 1.26 | 0.803 | 0.911 | 0.0579 (inactive) |
| CCOC(=O)NN=C1C[C@@H](O)[C@@H](O)[C@@H]2[C@@H]3C(=O)N([C@@H](C)c4ccccc4)C(=O)[C@@H]3CC[C@@H]12 | -0.43 | 0.0085 | 0.692 | 0.897 | 1.28 | 0.642 | -0.337 | 1.3 | 0.193 | 0.685 (inactive) |
| C[C@@H](c1ccccc1)N1C(=O)[C@H]2[C@H]3[C@H](O)[C@H](O)CC(=NO[C@@H]4O[C@H](CO)[C@@H](O)[C@H](O)[C@H]4O)[C@H]3CC[C@H]2C1=O | 0.746 | 0.76 | -0.0492 | 0.318 | 0.656 | 0.444 | 0.296 | 0.554 | 0.0795 | 0.491 (inactive) |
| CCOC(=O)[C@H](CC(C)C)NC(=O)CCC1CC(OC(=O)NCCc2ccc(F)cc2)CC2(CCCC(COC(=O)NCCOc3ccccc3)O2)O1 (stereo not given in full) | 0.744 | 0.698 | 0.231 | 0.985 | 0.826 | 0.692 | 0.0542 | 1.35 | 0.394 | 0.96 (inactive) |
| CO[C@H](C1CCCCC1)[C@H](C)C=CCC(=O)OCCCc1ccccc1 | 3.29 | -1.15 | 0.114 | -0.938 | 0.351 | 0.541 | -0.00988 | 0.0696 | -0.464 | -1.02 (inactive) |
| CCOC(=O)[C@H](CC(C)C)NC(=O)CCC1CC(OC(=O)NCCc2ccc(F)cc2)CC2(CCCC(COC(=O)NCCc3ccc(Cl)cc3)O2)O1 (stereo not given in full) | 0.704 | 0.596 | 0.688 | 0.75 | 0.692 | 0.84 | -0.156 | 1.34 | 0.61 | 0.442 (inactive) |
| CCc1cc2c(nc1CC)CCN(CCC(C)=NO[C@@H](C)c1cn([C@H](CO)Cc3ccccc3)nn1)C2 | 1.62 | -0.452 | -0.0908 | 0.996 | 0.595 | 0.0391 | 2.07 | 0.529 | 0.307 | -0.896 (inactive) |
| COC(=O)[C@H](C)NC(=O)CCC1CC(OC(=O)NCc2ccc3c(c2)OCO3)CC2(CCCC(COC(=O)NCC3CCCCC3)O2)O1 (stereo not given in full) | 0.807 | 1.16 | 0.408 | 0.52 | 0.533 | 0.77 | -0.00341 | 0.97 | 0.723 | 1.16 (inactive) |
| CCN1C(=O)[C@H]2[C@H]3[C@H](O)[C@H](O)CC(=NOCC(C)C)[C@@H]3CC[C@H]2C1=O | 0.768 | 1.04 | 0.627 | 0.231 | 0.84 | 0.0017 | -0.753 | 0.625 | -0.0157 | 0.887 (inactive) |
| C[C@@H]1CC[C@H]2C(=O)O[C@@H](Cc3ccccc3)CN2[C@H]1c1ccc(Br)cc1 | 2.07 | 0.688 | 0.217 | 0.376 | 0.397 | 0.297 | 0.362 | 0.495 | 0.526 | 0.178 (inactive) |
| CC(C)=CCCC(C)=CCON=C1C[C@@H](O)[C@@H](O)[C@@H]2[C@@H]3C(=O)N(C(C)(C)C)C(=O)[C@@H]3CC[C@@H]12 | 0.696 | 0.494 | 0.057 | -0.0293 | 0.307 | 0.247 | -0.872 | 0.351 | 0.269 | 0.421 (inactive) |

Source: PubChem BioAssay
